# Assay outcomes from PubChem BioAssay.
# Compounds with a hit are over-represented: about 6.5% of the library has one in this group of screens.
# LASV entry inh: blocks Lassa virus binding to or entry into cells. Lassa virus pseudotype entry inhibition, cell reporter. Potency, µM (series often up to 37.9 µM), for the others: at the top dose activity change, negative = inhibition, hits mostly inhibitors. hit rate 1.2% among 300,000. AID 540256; calls by dose curve; tested in HEK293 cells; further: potency means the concentration at half of the fitted maximal effect; nearly all actives have a fitted effect of over 50% in size
# MARV entry inh: blocks Marburg virus binding to or entry into cells. Marburg virus pseudotyped entry inhibition, cell reporter. Potency, µM (series often up to 37.8 µM), for the others: top-dose activity change, negative = inhibition, actives largely listed as inhibitors. hit rate 1.8% among 300,000. AID 540276; calls by dose curve; tested in HEK293 cells; further: potency means the concentration at half of the fitted maximal effect
# Vaccinia Venus: vaccinia inhibition (Venus reporter); hit rate 0.46% among 330,000; Potency, µM (titrated, usually from 36.5 µM), inactives show at the highest dose activity change, negative = inhibition, hits mostly inhibitors; Vaccinia virus Venus reporter expression, fluorescence; AID 720580; calls by dose curve; tested in A549 cells; further: potency means the concentration at half of the fitted maximal effect; nearly all actives have a fitted effect of over 30% in size
# Vaccinia mCherry: inhibitors of vaccinia virus infection (mCherry reporter signal); Vaccinia virus mCherry reporter infection, fluorescence; Potency, µM (top dose mostly 36.5 µM), for the others: at the highest dose activity change, negative = inhibition, usual class: inhibitors; hit rate 0.63% among 310,000; calls by dose curve; tested in A549 cells; further: potency means the concentration at half of the fitted maximal effect; nearly all actives have a fitted effect of over 35% in size
# FMDV antiviral: antivirals against foot and mouth disease virus. FMDV antiviral cell-based qHTS. Potency, µM (titrated, usually from 57.9 µM), for the others: top-dose activity change, negative = inhibition, hits mostly inhibitors. hit rate 1.2% among 410,000. AID 1159524; calls by dose curve; tested in HEK293T cells; further: read-out not given here; potency means the concentration at half of the fitted maximal effect; nearly all actives have a fitted effect of over 45% in size
# HCMV antiviral: inhibitors of human cytomegalovirus; activity change, negative = inhibition, % at 57.5 µM; hit rate 4.5% among 410,000; HFF cells, HCMV-luciferase reporter, 72 h; active compounds read low; AID 1259415; in the data active means activity change below about -60%; inconclusive means no clear call, values can overlap the other calls; inactive means above about -39%
#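 HFF cells seeded 16 h at 37C, treated with compounds, infected with luciferase-reporter HCMV at MOI 1 PFU/cell; luciferase read at 72 h post infection, normalized to buffer-only and Salinomycin controls.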
# * hit, by the source's call; i = inactive; ? = inconclusive; . = no result given; + = active, no number; [ ] = remark or other dose. On the % scale 0 is the no-effect control and ±100 the full control effect.
SMILES,LASV entry inh,MARV entry inh,Vaccinia Venus,Vaccinia mCherry,FMDV antiviral,HCMV antiviral
Cc1ccc(-c2nc3ccccc3o2)cc1NC(=O)C(C)Oc1ccccc1 (stereo unspecified),.,.,-20.3%,4.4%,.,.
COc1cccc(/C=C2\SC(=S)N(CCC(=O)N3CCCCC3CCO)C2=O)c1 (stereo unspecified),.,.,.,.,-5.2%,-98.3*
COc1cccc(NC(=O)c2ccc3c(=O)n4nc(Nc5ccccc5OC)sc4nc3c2)c1,?,.,?,?,?,-35.1
Fc1cc(Br)ccc1Nc1nc2ccccc2n2nnnc12,.,.,-25.3%,14.2%,17.1%,-72.9*
CCOC(=O)c1c(-c2ccc(C)o2)csc1NC(=S)NC(=O)c1cccs1,23.1µM*,?,-24.2%,i,-20.4%,?
O=Cc1c[nH]c2ccc(NC(=O)OCc3ccccc3)cc12,?,12.6µM*,-0.2%,-26.0%,3.5%,-26.7
CCOc1ccc(-c2cc(C)[n+](CCN3CCOCC3)c(-c3ccc(OCC)cc3)c2)cc1,-27.0%,?,-2.3%,-24.9%,?,-82.5*
O=C(CCS(=O)(=O)c1cccc2nonc12)Nc1ccc(F)cc1F,25.8%[46.1 µM],.,-17.2%,-17.0%,-0.3%,?
Cc1ccc(C)n1C1C(=O)N(Cc2ccc(C(F)(F)F)cc2)c2ccccc21 (stereo unspecified),.,.,.,.,.,30.4
CCCCc1ccc(N/C(N)=N/c2nc(C)cc(C)n2)cc1,?,?,?,?,25.1µM*,-97.1*
C=C1OC(CO)(n2cnc3c(N)ncnc32)C(O)C1O (stereo unspecified),.,.,-9.5%,12.1%,.,.
CS(=O)(=O)CCNCc1ccc(-c2ccc3ncnc(Nc4ccc(OCc5cccc(C(F)(F)F)c5)cc4)c3c2)o1,28.1µM*,.,.,.,.,.
CC(=O)Nc1cncc(-c2ccccc2F)n1,.,.,1.7%,24.0%,-20.2%,-95.5*
Cc1ccc(C)c(N=Nc2ccc(O)c3ncccc23)c1,.,.,.,.,?,-83.7*
O=C(OCc1cccc([N+](=O)[O-])c1)c1cccnc1Cl,14.1%[46.1 µM],1.1%[46.1 µM],-9.0%,-8.4%,9.7%,7.8
CC(=O)Nc1ccc(S(=O)(=O)Nc2cccc(NC(=O)c3ccco3)c2)cc1,-4.5%[46.1 µM],-8.8%[46.1 µM],3.1%,-12.3%,11.7%,-70.8*
COc1ccc(-c2nc3sc(CCNS(=O)(=O)c4c(C)cc(C)cc4C)c(C)n3n2)cc1,-18.9%[46.1 µM],.,?,?,17.2%,-82.5*
CC(C)C(=O)NC(=O)[C@@H]1CCCN1C(=O)C=Cc1ccccc1,.,1.4%[14.2 µM],.,.,.,.
COc1ccc(C2=C[C@H](c3cccc(OC)c3)n3nnnc3N2)cc1,.,-13.8%[46.1 µM],.,.,.,.
CCN1C(=NCc2ccc3c(c2)OCO3)NC(CCc2ccccc2)C(C(=O)OC)=C1C (stereo unspecified),?,-29.8%[14.2 µM],.,.,.,.
Cc1cc(C)nc(S/C=C/C(=O)c2ccccc2F)n1,?,?,-11.7%,i,8.91µM*,-28.1
CN=c1sc2c(n1C)C(=O)c1ccccc1C2=O,?,?,3.98µM*,2.82µM*,?,-30.8
C=C(C)[C@@H]1C2=CC(C(=O)OC)=C(C[C@@H](C(=C)C)[C@H]3O[C@H]3C3=C[C@H]1OC3=O)O2,.,.,?,-9.7%,.,.
Cc1ccc(Cl)cc1Nc1nc2ccccc2c2nncn12,-3.2%[46.1 µM],?,-4.6%,-15.1%,-19.5%,-12.8
CCCOc1cccc(C(=O)N(Cc2ccc(C)o2)C2CCS(=O)(=O)C2)c1 (stereo unspecified),-12.8%[46.1 µM],-18.6%[46.1 µM],-5.8%,-7.9%,-24.2%,?
SMILES,LASV entry inh,MARV entry inh,Vaccinia Venus,Vaccinia mCherry,FMDV antiviral,HCMV antiviral
COc1cc(OC)c(NC(=O)Nc2cccc(OCc3cc(=O)n4ccccc4n3)c2)cc1Cl,8.8%[46.1 µM],.,?,?,7.2%,9.9
O=C(CCN1C(=O)c2ccccc2C1=O)Nc1sc2c(c1C(=O)NCC1CCCO1)CCC2 (stereo unspecified),?,21.8%,-10.7%,-13.8%,-11.9%,-32.2
CCc1c(C)[nH]c2ccc(OC)cc2c1=S,17.0%,-17.2%[46.1 µM],-9.4%,-13.7%,-4.5%,-71.0*
CCN(CC)S(=O)(=O)c1cccc(NC(=O)c2cncc(Br)c2)c1,.,.,-22.7%,i,-5.6%,-3.6
Cc1cc(C(=O)CN2C(=O)c3ccccc3S2(=O)=O)c(C)n1-c1ccccc1,1.58µM*,8.91µM*,-7.9%,i,?,-89.4*
COc1ccc(NC(=O)C2Cc3cccc(OC)c3O/C2=N\O)cc1 (stereo unspecified),.,.,.,.,-0.7%,-28.5
O=C1CCCC/C1=C/Nc1cccc(C(F)(F)F)c1,0.1%,1.0%,.,.,37.0%,-29.4
COc1cc(S(=O)(=O)O)c(C)cc1N=Nc1c(O)ccc2cc(S(=O)(=O)O)ccc12,.,.,43.2%,26.2%,.,.
CO/N=C/c1ccc(N2CCN(C(=O)c3cccc(C(F)(F)F)c3)CC2)c([N+](=O)[O-])c1,-2.3%,?,.,.,?,-21.5
CCOC(=O)N1C(=O)C[C@](Sc2ccc(OC)cc2)(c2nc(C)no2)[C@H]1c1ccc(OC)cc1,.,.,.,.,.,-21.8
COc1ccc(/C(O)=C2\C(=O)C(=O)N(CCCN(C)C)[C@H]2c2ccccc2)cc1OC,.,7.0%,.,.,.,.
Cc1sc(NC(=O)c2ccccc2)c(C(c2ccc(Cl)cc2)N2CCN(CCO)CC2)c1C (stereo unspecified),?,?,?,?,11.2%,3.3
O=C(NC1C2CCCC1CN(C1CC1)C2)c1ccc(Cl)cc1 (stereo unspecified),.,.,.,.,?,-63.9*
C=CCN1CC[C@@]23c4c5ccc(O)c4O[C@H]2/C(=N\N=C2/CC[C@@]4(O)[C@H]6Cc7ccc(O)c8c7[C@@]4(CCN6CC=C)[C@@H]2O8)CC[C@]3(O)[C@@H]1C5,.,.,.,.,-0.9%,.
CCN1C[C@@H]2[C@@H]3C(=O)N(Cc4ccccc4)C(=O)[C@@H]3[C@](Cc3ccccc3)(C1=O)N2C(=O)c1ccc(Cl)cc1,.,.,-11.5%,-0.3%,58.2%,-69.4*
O=C(CCCN1C(=O)/C(=C\c2ccccc2)SC1=S)N1CCOCC1,-14.5%,?,?,?,-21.7%,-98.5*
CCn1c(-c2ccccc2F)nc2cc(NC(C)=O)cc(C(=O)N(C)Cc3c(C)nc4ccccn34)c21,.,.,0.0%,-5.6%,-0.4%,.
Cn1c(SCC(=O)NCc2ccco2)nnc1-c1cccc(NC(=O)c2ccccc2)c1,.,.,-12.8%,-0.6%,.,.
O=C(C[n+]1cccc(Br)c1)c1ccccc1,-16.1%[46.1 µM],24.4%[46.1 µM],-5.3%,-3.2%,2.0%,61.2
CSc1ccc(CCNC(=O)c2ccc3c(c2)nc2n3CCC(C)C2)cc1 (stereo unspecified),22.6%[46.1 µM],.,-0.6%,-10.9%,?,-29.3
O=C(CSc1nnc(NC(=O)C2CC2)s1)Nc1ccccc1C(F)(F)F,-1.9%,?,2.3%,14.7%,5.6%,2.9
Cc1ccc([N+](=O)[O-])cc1NC(=O)c1ccc2c(c1)OCO2,-5.5%,2.1%[46.1 µM],1.9%,-2.9%,5.1%,6.9
O=C(c1ccc(OC2CCN(CCc3ccccc3)CC2)cc1)N1CCCC1,-24.5%,?,-14.0%,i,15.7%,-63.4*
